Several values for one entry are separate records, joined by “and”; a condition that tells them apart may be missing. Equal entries are not always repeated. Activity calls are given as the source filed them.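 Rule for the calls, unless noted: active = inhibition at or above 50% relative to wild type and mutant plate controls; inactive = inhibition below 50%.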

The nature of assay [1]: inhibitors of TNFa-induced NFkB p65 translocation, primary screen, imaging, HUVEC, MLSMR starter and 10KST1 sets (AID 438;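 active = inhibition above 20% together with a positive visual image hit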;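 note: compound added about 3h40 before a 20 min TNFalpha stimulation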;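 for inhibition: signal is the nuclear over cytoplasmic p65 intensity ratio per well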). To be noted: HUVEC TNFa-induced p65 nuclear translocation; cell count: measured here: nuclei count (cytotoxicity indicator), at 2.08 µM; inhibition: at 2 µM, stronger effect = higher value, 0% TNFa-plus-vehicle, 100% no-TNFa wells.
Assay [2] is described as follows: inhibitors of mutant huntingtin aggregation, primary screen, imaging, exon1htt(103Q)mCFP cells, high-content imaging (AID 483;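 active = visual image review flags a hit and inhibition of aggregation exceeds 20%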;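 note: compound exposure lasted 3 days before fixation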;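 for nuclei count: percent of the per-plate median nuclei count of sample wells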). The following applies: exon1htt(103Q)mCFP cell line, aggregate imaging, at 2 µM; inhibition of aggregation: stronger effect = higher value; nuclei count: measured here: cell count, toxicity.
Assay [3] in a line: inhibitors of E-selectin induction by TNFa, primary screen, imaging, HUVEC, immunofluorescence, MLSMR starter and 10KST1 sets (AID 487;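 active = visually confirmed hit in the image check and inhibition above 20%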;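 for inhibition: signal is fraction of cell area covered by stained E-selectin grains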;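 for nuclei count: 100% = median nuclei count of all wells on the same plate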). To be noted: HUVEC TNFalpha-induced E-selectin immunofluorescence imaging, at 2 µM; inhibition: stronger effect = higher value; nuclei count: measured here: cell number, toxicity.
A short description of assay [4]: DUSP6 inhibitors restoring Erk phosphorylation by chemical complementation, primary imaging in DUSP6-transfected HeLa (AID 609;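 active = compounds giving at least 50% inhibition in the cell-based MKP-3 phosphatase rescue imaging test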;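 for inhibition: phospho-Erk level distribution per well compared with pooled transfected vehicle control wells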). To be noted: HeLa MKP-3 transfected, phospho-Erk imaging KS statistic, at 10 µM, cells stimulated with TPA for 15 min.
In assay [5] the target is Dual specificity protein phosphatase 6 (Homo sapiens) (UniProt Q16828). The assay is described as above. To be noted: HeLa MKP-3 transfected, phospho-Erk imaging KS statistic; at 10 µM; stronger effect = higher value; cells stimulated with TPA for 15 min.
In assay [6] the target is Voltage-gated potassium channel subunit beta-2 (Rattus norvegicus) (UniProt P62483). Kind of assay: KvBeta enzyme negative modulators, primary screen, biochemical, NADPH fluorescence (AID 622;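 active = fluorescence slope higher than the sample average by over 3 SD, cut at about -0.22 in these data, passing the limit was not always enough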;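 note: slope of raw intensity against log time taken from 70 to 1610 s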). To be noted: recombinant KvBeta, 4-cyanobenzaldehyde reduction, at 10 µM, stronger effect = higher value.
Assay [7] has the same target. The experiment in a line: KvBeta positive modulators, primary screen, biochemical, NADPH fluorescence (AID 623;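 active = NADPH fluorescence slope more negative than the mean of all samples by about 3 SD, 99.7% confidence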;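 note: fluorescence intensity change per second fitted from 20 to 320 s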). The following applies: Recombinant KvBeta, NADPH fluorescence decrease slope, 10 min; at 10 µM; stronger effect = lower value.
In assay [8] the target is Alpha-2C adrenergic receptor (Homo sapiens) (UniProt P18825). Kind of assay: modulators of alpha2C/GIRK thallium flux, primary screen, cell-based, HEK293 alpha2C/GIRK1/2 (AID 624;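 active = fluorescence slope after compound addition differing from the mean of all screened samples at 99.7% confidence, in either direction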;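 note: slope of fluorescence ratio to pre-addition baseline per second over 15 to 24 s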). The following applies: thallium flux BTC fluorescence, at 10 µM, actives lie on both sides.
Assay [9] is described as follows: inhibitors of larval lipid processing in zebrafish, primary screen, whole organism, PED6 fluorescence, gall bladder and intestine (AID 686;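 active = a full or partial loss of lipid-probe fluorescence in the fish gall bladder, intestine or both, judged by eye; inactive = no fluorescence loss, or compound toxic to the fish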;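 note: larvae 5 to 7 days old with five fish per well; signal comes from phospholipase A2 cleavage of quenched PED6 carried via bile; overnight exposure to compound and PED6 before scoring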). To be noted: Zebrafish larvae PED6 lipid processing, fluorescence scoring; screened at 20 µM (by protocol).
Assay [10] can be described thus: inhibitors of Chlamydomonas gravitaxis, primary screen, whole organism, Chlamydomonas reinhardtii, WT vs cilia-less mutant, absorbance, 96-well (AID 463189).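 Note: 0% = wild type cc124 cells in DMSO and 100% = ciliumless bld1 mutant cells.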 The following applies: OD600 absorbance, 2 days, at 10 µM, stronger effect = higher value.
The nature of assay [11]: inhibitors of Sendai virus-induced IRF3 signaling, primary screen, TLR/RLR signaling modifier project, cell-based, Sendai virus stimulus, luciferase, 10K MLSCN set (AID 602276;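 active = inhibition at or above 50% at 10 µM; inactive = inhibition below 50%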;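 note: firefly luciferase from ISG56 promoter only with Renilla not read in this screen; 0% = Sendai virus plus DMSO and 100% = medium plus DMSO without virus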). To be noted: HEK293 RL24 IRF3 luciferase reporter, at 10 µM, stronger effect = higher value. (In a reporter assay the amount or activity of a reporter protein is the signal.)
Assay [12] in a line: inhibitors of poly I:C-induced TLR3 signaling, primary screen, cell-based, poly I:C stimulus, luciferase, 10K MLSCN set (AID 602277;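 active = inhibition of the reporter signal at or above 50%; inactive = inhibition below 50%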). The following applies: HEK293-TLR3 RL24 IRF3 luciferase reporter, at 10 µM, stronger effect = higher value.
Where [13] appears, read: measured here: cell density z-score.
Setting [14] is: measured here: nuclear c-Myc green intensity z-score.
Setting [15] is: measured here: nuclear pErk red intensity z-score, stronger effect = higher value.

Dual specificity protein phosphatase 6 (Homo sapiens), sequence (Q16828 whole entry, looked up): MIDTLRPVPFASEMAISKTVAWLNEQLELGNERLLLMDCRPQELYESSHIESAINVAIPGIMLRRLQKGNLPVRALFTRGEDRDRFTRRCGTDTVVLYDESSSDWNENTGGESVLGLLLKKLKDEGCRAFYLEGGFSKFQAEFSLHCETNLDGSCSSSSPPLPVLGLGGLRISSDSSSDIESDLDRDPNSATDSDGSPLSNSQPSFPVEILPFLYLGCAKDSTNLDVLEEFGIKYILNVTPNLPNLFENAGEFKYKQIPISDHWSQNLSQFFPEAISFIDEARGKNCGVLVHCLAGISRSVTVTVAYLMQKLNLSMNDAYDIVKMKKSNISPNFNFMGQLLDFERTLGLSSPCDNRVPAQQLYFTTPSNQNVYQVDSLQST
Voltage-gated potassium channel subunit beta-2 (Rattus norvegicus), sequence (P62483 whole entry, looked up): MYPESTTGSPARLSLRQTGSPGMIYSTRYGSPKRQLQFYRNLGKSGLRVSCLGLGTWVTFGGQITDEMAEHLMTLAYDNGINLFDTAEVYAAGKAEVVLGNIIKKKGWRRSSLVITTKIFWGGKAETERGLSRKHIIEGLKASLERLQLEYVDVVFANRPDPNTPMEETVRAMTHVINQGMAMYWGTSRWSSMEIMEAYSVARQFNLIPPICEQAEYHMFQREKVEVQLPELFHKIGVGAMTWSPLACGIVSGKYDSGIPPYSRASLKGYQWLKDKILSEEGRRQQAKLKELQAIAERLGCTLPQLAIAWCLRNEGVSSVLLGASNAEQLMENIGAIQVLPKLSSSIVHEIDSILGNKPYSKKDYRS
Alpha-2C adrenergic receptor (Homo sapiens), sequence (P18825 whole entry, looked up): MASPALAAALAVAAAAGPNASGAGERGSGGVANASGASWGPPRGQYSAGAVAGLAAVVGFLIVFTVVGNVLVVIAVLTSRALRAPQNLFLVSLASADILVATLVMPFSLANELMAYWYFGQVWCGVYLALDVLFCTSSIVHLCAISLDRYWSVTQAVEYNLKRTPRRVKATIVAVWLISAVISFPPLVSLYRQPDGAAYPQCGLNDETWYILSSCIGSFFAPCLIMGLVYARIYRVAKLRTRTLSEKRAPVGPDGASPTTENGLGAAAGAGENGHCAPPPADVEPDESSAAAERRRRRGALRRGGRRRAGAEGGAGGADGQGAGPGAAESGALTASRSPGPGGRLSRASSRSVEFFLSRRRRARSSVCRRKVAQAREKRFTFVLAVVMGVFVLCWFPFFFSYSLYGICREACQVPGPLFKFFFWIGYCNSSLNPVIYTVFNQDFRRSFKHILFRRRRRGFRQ

A word on the inhibition: it is the drop in the measured response relative to a control, in per cent. For the molecule `CN1C(C(=O)Nc2ccccn2)=C(O)c2ccccc2S1(=O)=O`, the cell count in assay [1] is 593 and 424. Further, the inhibition in [1] is -2.6% (inactive) and -16.7% (inactive); in assay [3], -30.1% (inactive) and -244% (inactive); in assay [5], 11.3% (inactive) and 2.71% (inactive); in [10] it was 7.21% (inactive) and 26% (inactive) and -1.23% (inactive); in [11], -0.169% (inactive); in [12] it was -2.96% (inactive). Moreover, the inhibition of aggregation in assay [2] was -13.6% (inactive). Also, the nuclei count was 111% in [2]; 112% and 218% in assay [3]. Also, the z-score is 0.668 and -0.761 in assay [4] (setting [13]); 0.887 and -0.948 in assay [4] (setting [14]); -0.364 and 0.452 in [4] (setting [15]). Further, in [6], the fluorescence slope was -0.457 (inactive) and -0.395 (inactive). Further, the NADPH fluorescence slope in assay [7] was 1.6e-05 (inactive) and -1.1e-05 (inactive). Further, in [8], the slope was 0.00561 (inactive) and 0.00377 (inactive). Besides, the result in assay [9] was inactive.

For `CC1CCc2cc(F)cc3c(O)c(C(=O)Nc4cnccn4)c(=O)n1c23` (stereo not given), the cell count in assay [1] amounted to 457. The inhibition is -7.7% (inactive) in assay [1]; -40.6% (inactive) in [3]; 17.5% (inactive) in assay [5]; -9.12% (inactive) in assay [10]; 13.2% (inactive) in [11]; 21.7% (inactive) in assay [12]. Also, the inhibition of aggregation in assay [2] was 3.8% (inactive). The nuclei count came to 99.3% in assay [2] and 99.4% in assay [3]. In addition, the z-score is 0.762 in [4] (setting [13]), 0.74 in assay [4] (setting [14]) and 0.103 in assay [4] (setting [15]). Also, in assay [6], the fluorescence slope is -0.351 (inactive). Moreover, the NADPH fluorescence slope in [7] was 2e-05 (inactive). Further, the slope in [8] was 0.0057 (inactive). In addition, the molecule was called inactive in assay [9].

On to `COCCOC(=O)c1c(C)nc(SCC(=O)Nc2ccc(OC)cc2)c(C#N)c1-c1ccco1`, for which the cell count in [1] came out at 386. For the same molecule, the inhibition is -17.9% (inactive) in assay [1]; -23.1% (inactive) in assay [3]; -6.59% (inactive) in assay [5]; -0.332% (inactive) in [10]; 16.9% (inactive) in assay [11]; 12.1% (inactive) in [12]. Besides, the inhibition of aggregation in assay [2] is -11.5% (inactive). The nuclei count was 76% in assay [2] and 90% in [3]. The z-score in assay [4] (setting [13]) is -0.584; in [4] (setting [14]), -0.072; in assay [4] (setting [15]) it was -0.599. The fluorescence slope in [6] was -0.422 (inactive). In assay [7], the NADPH fluorescence slope was -2.9e-05 (inactive). Also, the slope in assay [8] is 0.00733 (inactive). For the same molecule, in assay [9], the call was inactive.

As for `O=C(NC1(C(F)(F)F)C(=O)Nc2c1c(=O)[nH]c(=O)n2Cc1ccco1)C1CCCCC1` (stereo not given), the cell count in assay [1] came out at 463. For the same molecule, the inhibition is 4.1% (inactive) in assay [1]; -64.3% (inactive) in assay [3]; 3.5% (inactive) in assay [5]; 30.9% (inactive) in assay [10]; 12.9% (inactive) in assay [11]; 19.7% (inactive) in [12]. Also, the inhibition of aggregation in assay [2] was -6.3% (inactive). In addition, the values for the nuclei count in assay [2] and in [3] were 116% and 112%, respectively. Also, the z-score in [4] (setting [13]) was -1.32; in [4] (setting [14]), 1.09; in [4] (setting [15]), 0.0354. Further, the fluorescence slope in assay [6] is -0.49 (inactive). For the same molecule, in [7], the NADPH fluorescence slope was 1.3e-05 (inactive). The slope in assay [8] was 0.00536 (inactive). Also, in assay [9], the molecule was classed as inactive.

On to `CN1CCC(=C2c3ccccc3CC(=O)c3sccc32)CC1`, for which the cell count in [1] is 641. Further, the inhibition in assay [1] was 5.3% (inactive); in [3] it was -56.9% (inactive); in assay [5], 10.2% (inactive); in assay [10], -11.3% (inactive) and 22.8% (inactive); in assay [11], -1.65% (inactive); in assay [12] it was 51.2% (active). Also, the inhibition of aggregation in assay [2] was 5.4% (inactive). In addition, the nuclei count in [2] came out at 97.7%; in assay [3], 126%. For the same molecule, the z-score in assay [4] (setting [13]) was 2.91; in [4] (setting [14]), 0.175; in assay [4] (setting [15]), -2.59. For the same molecule, the fluorescence slope in assay [6] was -0.5 (inactive). Further, the NADPH fluorescence slope in [7] was -6.2e-05 (inactive). Moreover, in assay [8], the slope was 0.00525 (inactive). Moreover, the molecule was called inactive in assay [9].

As to `C=CCn1c(N)c(C(=O)OC(C)(C)C)c2nc3ccccc3nc21`, the cell count in [1] came to 370. The inhibition in assay [1] is -11.7% (inactive); in [3] it was -104% (inactive); in assay [5], -2.59% (inactive); in [10], 12.3% (inactive); in assay [11], 12.2% (inactive); in assay [12], -1.21% (inactive). For the same molecule, in assay [2], the inhibition of aggregation is -9.4% (inactive). The nuclei count in assay [2] was found to be 100%; in assay [3] it was 124%. In addition, the z-score in [4] (setting [13]) is 1.71; in assay [4] (setting [14]), -2; in [4] (setting [15]), -1.69. Further, the fluorescence slope in [6] was -0.257 (inactive). The NADPH fluorescence slope in assay [7] was 0.000211 (inactive). Also, the slope in assay [8] was 0.00615 (inactive). Besides, the molecule was called inactive in [9].

For `CN1CCN(/C=N/c2sc3c(c2C#N)CCCCC3)CC1`, the cell count in [1] stood at 536. Besides, the inhibition in [1] was -4.8% (inactive); in [3], -74.7% (inactive); in [5] it was -4.27% (inactive); in assay [10], 135% (active); in assay [11], -35.3% (inactive); in [12], -83.9% (inactive). In addition, the inhibition of aggregation in assay [2] is 2.6% (inactive). For the same molecule, the figures for the nuclei count in assay [2] and in assay [3] were 116% and 108%, respectively. The z-score in [4] (setting [13]) was -3.34; in [4] (setting [14]), 0.909; in assay [4] (setting [15]), 1.9. Further, the fluorescence slope in assay [6] is -0.42 (inactive). For the same molecule, in assay [7], the NADPH fluorescence slope was -6e-06 (inactive). The slope in assay [8] is 0.00496 (inactive). For the same molecule, the molecule was classed as inactive in assay [9].

Take `CC(=O)O[C@H]1C[C@@H]2CC[C@@H]3[C@H](CC[C@@]4(C)[C@H]3C[C@H]([N+]3(C)CCCCC3)[C@@H]4OC(C)=O)[C@@]2(C)C[C@@H]1[N+]1(C)CCCCC1`: in assay [1], the cell count was 612. Further, the inhibition in [1] was 0.4% (inactive); in [3], -24.6% (inactive); in assay [5], 7.39% (inactive); in assay [10] it was 0.263% (inactive) and 18.9% (inactive); in [11] it was 21.9% (inactive); in [12], 31.6% (inactive). Besides, the inhibition of aggregation in [2] is -15.2% (inactive). Besides, the nuclei count in assay [2] was 115%; in assay [3], 114%. Further, the z-score in assay [4] (setting [13]) was -0.612; in [4] (setting [14]), 0.0914; in [4] (setting [15]), 0.638. Besides, in assay [6], the fluorescence slope was -0.45 (inactive). The NADPH fluorescence slope in [7] was 2.4e-05 (inactive). In assay [8], the slope is 0.00404 (inactive). The molecule was classed as inactive in assay [9].

For `CCN1CCN(c2cc3c(cc2F)c(=O)c(C(=O)O)cn3C2CC2)CC1`, in [1], the cell count is 605. For the same molecule, the inhibition in assay [1] was 1.1% (inactive); in assay [3] it was -41.3% (inactive); in assay [5], -5.24% (inactive); in assay [10], -15.2% (inactive); in assay [11], 1.29% (inactive); in [12] it was 31.6% (inactive). For the same molecule, the inhibition of aggregation in assay [2] is 3.3% (inactive). The nuclei count in assay [2] was 97.3%; in assay [3] it was 116%. Also, the z-score in assay [4] (setting [13]) came out at 0.332; in assay [4] (setting [14]) it was 0.418; in [4] (setting [15]), 0.882. Further, in assay [6], the fluorescence slope is -0.498 (inactive). For the same molecule, the NADPH fluorescence slope in [7] was 1.7e-06 (inactive). Besides, the slope in assay [8] was 0.0049 (inactive). Further, the call in assay [9] was inactive.

Consider `CCCCOc1ccc(-c2nnc(N)s2)cc1`, for which the cell count in assay [1] came out at 634. The inhibition was -17.7% (inactive) in assay [1]; -23.7% (inactive) in assay [3]; -15% (inactive) in assay [5]; 2.26% (inactive) in assay [10]; -42.6% (inactive) in [11]; -89.4% (inactive) in [12]. Besides, the inhibition of aggregation in assay [2] was -7.4% (inactive). Besides, the nuclei count was 104% in [2] and 146% in [3]. For the same molecule, the z-score was -0.283 in assay [4] (setting [13]), 0.709 in assay [4] (setting [14]) and 0.136 in assay [4] (setting [15]). The fluorescence slope in assay [6] was -0.405 (inactive). In addition, the NADPH fluorescence slope in assay [7] was -6.4e-05 (inactive). The slope in assay [8] was 0.00759 (inactive). Besides, the result in assay [9] was inactive.
